Consider 39 molecules from PubChem BioAssay (NCI).

This is part of a sample that, as a whole, favours compounds with a hit. Of some 83,000 tested, about 20% had one in any assay.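 Growth was measured after 48 h exposure to one concentration of compound in 96-well plates. Values under 10 count as active.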 Unmarked numbers belong to inactive results. Active and inactive are the calls of the source.

One experiment concerns U251 CNS. Kind of experiment: NCI-60 one-dose screen, 48 h (100 = growth as untreated, 0 = no growth, -100 = all killed). To be noted: 10 µM unless noted.
With `CC(=O)Nc1nc(C(=O)N2N=C(C)/C(=C/c3cccs3)C2=O)cs1`, the growth is 99.4%.
For `CN1C(=O)[C@H]2c3c1cccc3[C@@]13NC(=O)O[C@H]1[C@H](CCC3(C)C)C2(C)C`, the growth was 103%.
The same measure, in the same setting: next, `CC(=O)C1CCC(C)=CC1=O` (stereo not drawn): 97.4%.
With `COc1cccc(-n2cc(-c3nc(Cl)c4ccccc4n3)nn2)c1`, the growth was 153%.
On the same count and under the same terms, as for `Nc1c(C(=O)Nc2cccc(Cl)c2Cl)sc2nc3c(cc12)C(=O)CCC3`, the figure is 120%; as for `COc1cc(/C=C2\CCCC3=C2NC(C)=NC3c2cc(OC)c(OC)c(OC)c2)cc(OC)c1OC` (stereo not drawn), 9.77% (active); as for `O=c1[nH]c(-c2cn(-c3ccc(Cl)cc3)nn2)nc2ccccc12`, 74.5%.
In the case of `CC/C(=C(\c1ccc(O)cc1)c1ccc(OCCN(C)CCN(C)C(=O)CCC(=O)c2c(C)[nH]c(/C=C3\N=C(c4ccc[nH]4)C=C3OC)c2C)cc1)c1ccccc1`, the growth is 63.2%.
Same read-out and setting: next, `Cc1cc(Nc2nc(-c3ccncc3)nc3ccccc23)n[nH]1`: 115%; `COc1cc(C2C=C(C)N=C3SC=CN32)cc(OC)c1OC` (stereo not drawn): 103%.
Same read-out and setting: as for `COC1=CC(c2ccc[nH]2)=N/C1=C\c1[nH]c(C)c(C(=O)CCC(=O)Oc2ccc3c(c2)CCC2C3CC[C@]3(C)[C@@H](O)CC[C@@H]23)c1C` (stereo partly drawn), the figure is -48.4% (active); as for `Cc1ccc(Cn2c(-c3nonc3N)nc3ccccc32)cc1`, 77.5%; as for `O=C(Nc1ccccc1)OCC1OCOC(COC(=O)Nc2ccccc2)C1OC(=O)Nc1ccccc1` (stereo not drawn), 74.9%.
Same read-out and setting: as for `CC1=CNNc2c3ncnc-3ncn21`, the figure is 102%; as for `CCN(CC)c1cc(/C=C/c2ccc(OC)c(OC)c2)nc2cc(F)c(F)cc12`, -62.3% (active).
Regarding `CCCCCCCCCCCCOB(OCCCCCCCCCCCC)OCCCCCCCCCCCC`, the growth is 94.4%.
In the case of `c1ccn2nnnc2c1`, the growth is 92.7%.
As for `Nc1c(C(=O)Nc2c(Cl)cccc2Cl)sc2nc3c(cc12)CCCCC3`, the growth was 66.7%.
For the molecule `COc1ccc(-n2c(C)cc(-c3ccccc3)c2C)cc1`, the growth is 43.5%.
Same read-out and setting: as for `COc1cc2c(cc1OC)C1(C)N(CC2)C(=O)OC1(C)C` (stereo not drawn), the figure is 101%.
Take `COc1ccc(/C=C/c2nc(N3CCOCC3)c3nc(Cl)c(Cl)cc3n2)cc1OC`: the growth is 103%.
In the case of `Cc1cccc(NC(=O)c2sc3nc4c(cc3c2N)CCCC4)c1`, the growth was 34.4%.
Same read-out and setting: as for `O=C(/C=C/c1ccccc1)n1c(-c2ccc(Cl)cc2)nc2ccccc21`, the figure is -0.388% (active); as for `COc1cc(Cn2c(-c3nonc3N)nc3ccccc32)ccc1C`, 21.6%.
With `Clc1ccc(-c2nc(-c3ccco3)cn3ccnc23)cc1`, the growth was -51.3% (active).
The same measure, in the same setting: next, `Oc1ccc(N=Cc2ccccc2)cc1`: 96.1%; `CCCCCc1c(C)[nH]c(/C=c2\[nH]/c(=C3/C=c4ccccc4=N3)cc2OC)c1C`: -95.1% (active).
On the same count and under the same terms, next, `COc1cc2nc(Cl)nc(NCCO)c2cc1OC`: 96.5%; `CCC1CCc2nc3sc(C(=O)Nc4ccccc4C)c(N)c3cc2C1` (stereo not drawn): 42%; `Cc1cc(Nc2nc(C(=O)Nc3ccccc3)nc3ccccc23)n[nH]1`: 72.5%.
Turning to `c1ccc2nc(-c3ccc4ccccc4n3)ccc2c1`, the growth was 95.8%.
On the same count and under the same terms, as for `Clc1nc2ccccc2nc1CI`, the figure is 113%.
As to `Cc1cccc(NC(=O)c2sc3nc4c(cc3c2N)CCC4)c1C`, the growth was 16.6%.
Still for that read-out and setting: as for `Clc1cccc(Cl)c1Cn1c(-c2cncs2)nc2ccccc21`, the figure is 93.7%; as for `Clc1ccc(/C=C/c2nc(N3CCOCC3)c3nc(Cl)c(Cl)cc3n2)cc1`, 103%; as for `Cc1cc(Nc2nc(-c3ccc(F)cc3)nc3ccccc23)n[nH]1`, 88.4%.
On the same count and under the same terms, next, `COC(=O)[C@H]1[C@H](OC)[C@@H](OC(=O)/C=C/c2ccncc2)CC2CN3CCc4c([nH]c5cc(OC)ccc45)[C@@H]3C[C@@H]21` (stereo partly drawn): 67.1%; `CN(C)c1ncc(-c2ccc(C(F)(F)F)cc2)c(NC2CCCCCC2)n1`: 40.1%.
Same read-out and setting: as for `CC(=O)Nc1ccc(S(=O)(=O)N2C(=O)CCC2C(=O)Nc2ccccc2)cc1` (stereo not drawn), the figure is 29.4%.

A further experiment has as its system PC-3 prostate. The description is as above. Conditions: 10 µM unless noted.
Consider `CC(=O)Nc1nc(C(=O)N2N=C(C)/C(=C/c3cccs3)C2=O)cs1`, for which the growth was 102%.
The same measure, in the same setting: next, `CN1C(=O)[C@H]2c3c1cccc3[C@@]13NC(=O)O[C@H]1[C@H](CCC3(C)C)C2(C)C`: 84.6%; `CC(=O)C1CCC(C)=CC1=O` (stereo not drawn): 96.3%.
The same measure, in the same setting: next, `COc1cccc(-n2cc(-c3nc(Cl)c4ccccc4n3)nn2)c1`: 97.5%; `Nc1c(C(=O)Nc2cccc(Cl)c2Cl)sc2nc3c(cc12)C(=O)CCC3`: 93.7%; `COc1cc(/C=C2\CCCC3=C2NC(C)=NC3c2cc(OC)c(OC)c(OC)c2)cc(OC)c1OC` (stereo not drawn): 42.7%.
`O=c1[nH]c(-c2cn(-c3ccc(Cl)cc3)nn2)nc2ccccc12`: the growth was 74.8%.
Take `CC/C(=C(\c1ccc(O)cc1)c1ccc(OCCN(C)CCN(C)C(=O)CCC(=O)c2c(C)[nH]c(/C=C3\N=C(c4ccc[nH]4)C=C3OC)c2C)cc1)c1ccccc1`: the growth is 61.4%.
On the same count and under the same terms, next, `Cc1cc(Nc2nc(-c3ccncc3)nc3ccccc23)n[nH]1`: 61%.
The same measure, in the same setting: as for `COc1cc(C2C=C(C)N=C3SC=CN32)cc(OC)c1OC` (stereo not drawn), the figure is 94.5%.
For the molecule `COC1=CC(c2ccc[nH]2)=N/C1=C\c1[nH]c(C)c(C(=O)CCC(=O)Oc2ccc3c(c2)CCC2C3CC[C@]3(C)[C@@H](O)CC[C@@H]23)c1C` (stereo partly drawn), the growth was 17.8%.
The same measure, in the same setting: next, `Cc1ccc(Cn2c(-c3nonc3N)nc3ccccc32)cc1`: 72.2%.
Same read-out and setting: as for `O=C(Nc1ccccc1)OCC1OCOC(COC(=O)Nc2ccccc2)C1OC(=O)Nc1ccccc1` (stereo not drawn), the figure is 64.2%; as for `CC1=CNNc2c3ncnc-3ncn21`, 99.9%; as for `CCN(CC)c1cc(/C=C/c2ccc(OC)c(OC)c2)nc2cc(F)c(F)cc12`, 65.6%.
Same read-out and setting: as for `CCCCCCCCCCCCOB(OCCCCCCCCCCCC)OCCCCCCCCCCCC`, the figure is 98.5%; as for `c1ccn2nnnc2c1`, 97.6%; as for `Nc1c(C(=O)Nc2c(Cl)cccc2Cl)sc2nc3c(cc12)CCCCC3`, 70.6%.
In the case of `COc1ccc(-n2c(C)cc(-c3ccccc3)c2C)cc1`, the growth was 31.7%.
As to `COc1cc2c(cc1OC)C1(C)N(CC2)C(=O)OC1(C)C` (stereo not drawn), the growth is 97.3%.
The same measure, in the same setting: as for `COc1ccc(/C=C/c2nc(N3CCOCC3)c3nc(Cl)c(Cl)cc3n2)cc1OC`, the figure is 102%; as for `Cc1cccc(NC(=O)c2sc3nc4c(cc3c2N)CCCC4)c1`, 26.6%.
Same read-out and setting: next, `O=C(/C=C/c1ccccc1)n1c(-c2ccc(Cl)cc2)nc2ccccc21`: 6.09% (active); `COc1cc(Cn2c(-c3nonc3N)nc3ccccc32)ccc1C`: 24.4%.
Regarding `Clc1ccc(-c2nc(-c3ccco3)cn3ccnc23)cc1`, the growth was 60.2%.
The same measure, in the same setting: as for `Oc1ccc(N=Cc2ccccc2)cc1`, the figure is 68.3%; as for `CCCCCc1c(C)[nH]c(/C=c2\[nH]/c(=C3/C=c4ccccc4=N3)cc2OC)c1C`, -6.91% (active); as for `COc1cc2nc(Cl)nc(NCCO)c2cc1OC`, 93.4%.
For `CCC1CCc2nc3sc(C(=O)Nc4ccccc4C)c(N)c3cc2C1` (stereo not drawn), the growth was 26.8%.
Still for that read-out and setting: as for `Cc1cc(Nc2nc(C(=O)Nc3ccccc3)nc3ccccc23)n[nH]1`, the figure is 51.2%.
Same read-out and setting: next, `c1ccc2nc(-c3ccc4ccccc4n3)ccc2c1`: 84.5%.
On the same count and under the same terms, as for `Clc1nc2ccccc2nc1CI`, the figure is 89.6%.
`Cc1cccc(NC(=O)c2sc3nc4c(cc3c2N)CCC4)c1C`: the growth is 11.2%.
`Clc1cccc(Cl)c1Cn1c(-c2cncs2)nc2ccccc21`: the growth was 62.2%.
On the same count and under the same terms, as for `Clc1ccc(/C=C/c2nc(N3CCOCC3)c3nc(Cl)c(Cl)cc3n2)cc1`, the figure is 102%.
Same read-out and setting: as for `Cc1cc(Nc2nc(-c3ccc(F)cc3)nc3ccccc23)n[nH]1`, the figure is 56.5%; as for `COC(=O)[C@H]1[C@H](OC)[C@@H](OC(=O)/C=C/c2ccncc2)CC2CN3CCc4c([nH]c5cc(OC)ccc45)[C@@H]3C[C@@H]21` (stereo partly drawn), 56%.
Still for that read-out and setting: next, `CN(C)c1ncc(-c2ccc(C(F)(F)F)cc2)c(NC2CCCCCC2)n1`: 22%; `CC(=O)Nc1ccc(S(=O)(=O)N2C(=O)CCC2C(=O)Nc2ccccc2)cc1` (stereo not drawn): 26.7%.
